In ChEMBL document CHEMBL3988442, “University of Dundee, Small-Polar-MMV Screening Library” (2021):
About 25 (0.04%) of roughly 68,000 compounds showed an effect of 50% or more. The full list was thinned out, with strong results kept by preference.

Molecular target: T1, Methionyl-tRNA synthetase, putative (Leishmania donovani (strain BPK282A1)) (UniProt E9BF75)
T1 sequence (whole entry): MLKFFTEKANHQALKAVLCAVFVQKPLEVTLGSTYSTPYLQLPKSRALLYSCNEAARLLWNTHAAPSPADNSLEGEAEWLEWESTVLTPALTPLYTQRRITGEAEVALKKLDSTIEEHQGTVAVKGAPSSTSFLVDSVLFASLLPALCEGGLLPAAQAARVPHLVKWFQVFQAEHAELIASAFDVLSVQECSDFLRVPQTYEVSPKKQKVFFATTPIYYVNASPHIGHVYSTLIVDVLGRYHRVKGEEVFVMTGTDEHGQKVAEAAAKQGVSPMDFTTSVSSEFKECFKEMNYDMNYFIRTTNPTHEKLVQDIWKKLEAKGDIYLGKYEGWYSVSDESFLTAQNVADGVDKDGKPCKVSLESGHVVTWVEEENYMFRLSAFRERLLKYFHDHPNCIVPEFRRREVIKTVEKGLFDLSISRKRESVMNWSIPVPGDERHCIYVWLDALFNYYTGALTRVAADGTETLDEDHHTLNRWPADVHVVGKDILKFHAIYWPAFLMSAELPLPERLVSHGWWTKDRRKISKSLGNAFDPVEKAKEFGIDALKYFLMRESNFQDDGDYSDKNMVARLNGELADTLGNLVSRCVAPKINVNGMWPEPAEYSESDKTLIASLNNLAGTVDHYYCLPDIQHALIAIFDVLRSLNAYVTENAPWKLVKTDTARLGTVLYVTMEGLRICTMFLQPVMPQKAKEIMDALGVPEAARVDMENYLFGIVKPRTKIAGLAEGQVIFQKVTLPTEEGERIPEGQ
Assay: Leishmania donovani Methionine tRNA synthetase (LdMetRS):v6. Primary screen assay
Format: functional
Set-up: conc 80 nM, time 150 minutes

SMILES	inhibition [%]
OCCCN(CCn1cncn1)c1ccccc1	8.36
Cc1cc(C)n(-c2nc(NCCCO)c3c4c(sc3n2)CCCC4)n1	59.5
O=C(CCn1cc(Cl)cn1)N1C[C@@H]2CC[C@H](C1)N(Cc1ccccn1)C2	15.8
Cc1cnn(CCNCc2c(C)nn(C)c2Cl)c1	15.4
NCC1CCN(C2CCN(c3ccc(-c4ccco4)cc3)CC2)C1 (stereo not given)	52.7
CN(C)S(=O)(=O)N1CC[C@]2(O)CCN(Cc3cccc(F)c3)C[C@@H]2C1	12.9
c1coc(CN2CCO[C@H]3[C@H](OCC4CC4)CC[C@@H]32)c1	13.7
CC1=N[C@@]2(CC[C@@H]3CN(CC4CC4)C[C@@H]32)C(=O)N1CC(C)C	14.9
O=C(NC1CC1)[C@H]1C[C@@H]2CCN(Cc3ccc4c(c3)OCO4)C[C@@H]2O1	1.31
O=C(N[C@@H]1CN(c2ncccn2)[C@@H]2CCCO[C@@H]21)c1cscn1	13.6
CNc1cc(-c2cccc(CN)c2)c2cc[nH]c2n1	53
CC(C)=CCN1C[C@@H]2CN(C(=O)c3cnccc3C)C[C@]2(C(=O)O)C1	8.52
Cn1cc(CN2CCO[C@H]3C(Cn4cccn4)CC[C@@H]32)cn1 (stereo not given in full)	11.4
CC(C)CCNc1nnc(C(C)C)s1	80.1
NC(=O)N1CC[C@H]2CO[C@H](CNC(=O)c3ccnnc3)[C@H]2C1	15
O=C(C[C@@H]1COC[C@H]2CN(Cc3ccc(F)cc3)C[C@@H]12)N1CCCCO1	12.9
O=C(NC1CC1)N1C[C@@H]2CCN(C(=O)c3cscn3)[C@@H]2C1	0.546
Cc1cncc(C(=O)N2C[C@H]3CCC[C@@]3(COc3ccccn3)C2)c1	8.5
Cc1occc1C(=O)N1CCO[C@H]2[C@H](Oc3cccnc3)CC[C@@H]21	3.85
O=C1C[C@H]2CC[C@@H](CN1)N2C(=O)CCc1ccc2c(c1)OCO2	17
COCc1cc(N2CCc3onc(-c4cccc(OC)c4)c3C2)ncn1	12.5
O=C(NC1CC1)[C@@H]1CCO[C@@H]2CCN(CC3CCC3)C[C@H]21	16.2
NC1CCN(C2CCN(c3ccc(-c4ccco4)cc3)CC2)CC1	42.5
Cc1nc(C)n(CC2CCCN2Cc2nc3ccccc3nc2C)n1 (stereo not given)	13.3
COCC(=O)N1C[C@@H]2CCCO[C@@H]2[C@H](N(C)Cc2ccco2)C1	-6.25
CC(C)Cc1ncc(CNc2cnccc2CO)s1	121
CCN1C[C@H]2C3(CCN(C(C)=O)CC3)CC[C@@]2(C(=O)N(C)C)C1	1.68

SMILES	inhibition [%]
CCC1=N[C@@]2(CC[C@@H]3CN(C(=O)NC(C)C)C[C@@H]32)C(=O)N1C	12.4
COc1cc(CN2CCN(CC3CC3)[C@@H]3CS(=O)(=O)C[C@@H]32)cc(OC)c1	7.26
CN(C)CCNC(=O)c1ccc2ccc(N(C)CC3CC3)n2c1	25.3
Cc1ccccc1C(=O)NCc1ccc(N2CCNC(=O)C2)cc1	14.1
COCCN1C(=O)CC[C@@H]2[C@H]1CCN2C(=O)C1CCOCC1	7.27
Cc1ccccc1C(=O)N1C[C@@H]2CCN(c3cccnc3)C[C@@H]2C1	10.5
O=C1[C@H]2CN(S(=O)(=O)c3ccccc3)C[C@H]2CN1Cc1cccnc1	4.19
Cc1nc(CN2C(=O)C[C@@H]3[C@@H]2CCN3S(=O)(=O)C2CC2)cs1	11.7
CN1CCCC[C@@H]2[C@H]1[C@@H](c1ccccc1)CCN2C(=O)c1ccncc1	12.5
CNC(=O)[C@H]1C[C@@H]2CN(Cc3ccccc3)C[C@H]1O2	15.9
Cc1cc(C)n(C2=NC(NCCC(C)C)c3c(sc4c3CCCC4)N2)n1 (stereo not given)	16.4
CNS(=O)(=O)c1ccc(CNC(=O)C2CCCO2)cc1 (stereo not given)	-0.269
CCS(=O)(=O)N1C[C@H]2CCC[C@@]2(COc2ccccn2)C1	12.9
Cc1cccc(CN2CC[C@H]3CO[C@H](CNC(=O)N(C)C)[C@H]3C2)c1	3.76
O=C1NC[C@]2(CC[C@@H](C(=O)N3CCC(O)CC3)CC2)Oc2ccccc21	17.4
CCc1cc(CN2C[C@H]3CC[C@@H]2CN(C2Cc4ccccc4C2)C3)on1	18.8
O=C(NCC1CCOCC1)[C@H]1C[C@@H]2CCN(Cc3ccccc3)C[C@H]2O1	18.4
CCn1nc(C)c(CNCCn2cc(C)cn2)c1C	-6.21
Cc1nc(C)n(CC2CCCN2Cc2nc(N)c3ccccc3n2)n1 (stereo not given)	11.2
CCCSCC(=O)N1C[C@@H]2CC[C@H](C1)N(Cc1ccccn1)C2=O	-1.42
CNC(=O)CC1COCCN1C(=O)C1(c2ccc(Cl)cc2)CCC1 (stereo not given)	7.45
O=C(N1CCOCC(O)C1)C1(c2ccc(Cl)cc2)CCC1 (stereo not given)	123
O=C(C[C@@H]1COC[C@H]2CN(Cc3ccc(F)cc3)C[C@@H]12)N1CCCC1	13
O=C(NC1CC1)[C@H]1CC[C@@H]2[C@@H](CCN2Cc2ccsc2)O1	6.67
CCc1c(C(=O)N2C[C@H]3CC[C@@H]2CN(c2cnccn2)C3)csc1C	13.4
OCC1N(Cc2ccc(F)cc2)[C@H]2CC[C@]1(O)CC2 (stereo not given in full)	12.3
C1CC(CN2C[C@H]3CC[C@@H]2CN(Cc2nnc(C4CC4)o2)C3)C1	9.96

SMILES	inhibition [%]
Cc1nc(CN(C)C(=O)c2ccc(Cn3cnnn3)cc2)cs1	123
CCN(CC)S(=O)(=O)CCNc1nnc(C(C)C)s1	-0.621
O=C(Cn1ccc(=O)cc1)N1C[C@H]2CC[C@@H]1CN(c1ncccn1)C2	15.1
O=C(c1ccco1)N1C(CN2CCOCC2)[C@]2(O)CC[C@H]1CC2 (stereo not given in full)	15.1
CS(=O)(=O)NC[C@]12COC[C@H]1CN(CCc1ccccc1)C2	13.1
COCCN1C[C@H]2CC[C@@H]1CN(C(=O)CCn1cc(Cl)cn1)C2	9.25
Cc1ccc(N2CCO[C@H]3CN(C(=O)c4cccc(C)n4)C[C@H]32)nn1	5.75
CCCN1C[C@H]2CC[C@@H]1CN(Cc1cccc(O)c1)C2	3.78
Cc1nc(COC[C@@H]2CC[C@H]3[C@H](CCN3S(C)(=O)=O)O2)cs1	15.2
Cc1ocnc1C(=O)N1CCN(Cc2ccccc2)[C@@H]2CS(=O)(=O)C[C@@H]21	11.8
CCC(=O)N1CC[C@@H]2[C@H](CC1)N(Cc1cccc(C)n1)CCS2(=O)=O	14.2
CCN1Cc2nc(OC)c(CNC(=O)C3CCS(=O)(=O)CC3)cc2C1=O	-0.86
c1ccc(CN2CC[C@@H]3O[C@@H](COCC4CCOCC4)CC[C@@H]32)nc1	10.1
O=C1OCCN1CC(=O)N1C[C@H]2CC[C@@H]1CN(C(=O)c1ccccc1)C2	10.6
CS(=O)(=O)N1CC[C@H]2O[C@H](C(=O)NCCc3ccccn3)CC[C@H]21	7.41
COc1cccc(-c2noc3c2CN(c2nc(C)ncc2C)CC3)c1	15
CC(=O)N1CCN(c2ccc3ccc(C(=O)NC4CCCC4)cn23)CC1	52.9
COc1ccc(CN2CCO[C@H]3[C@H](OCCN4CCCC4)CC[C@@H]32)cc1	6.3
O=S1(=O)C[C@@H]2[C@H](C1)N(Cc1cc(F)cc(F)c1)CCN2CCO	1.27
CN(CC1CC1)c1ccc2ccc(C(=O)NCCc3ccccc3)cn12	51
CCOCC(=O)N1CC[C@H]2OCC[C@@]2(COc2ncccc2F)C1	6.53
CN(C)C(c1ccccn1)[C@H]1CC[C@H](CNC(=O)C2CC2)CC1 (stereo not given in full)	16
Cc1oncc1C(=O)N1CC[C@H]2[C@@H]1CCC(=O)N2c1cccnc1	17.6
N#Cc1cccc(CN2C[C@H](OCC3CCOCC3)[C@H]3COC[C@H]32)c1	14.8
CC1CCN(c2ccc(C(=O)N3CCCC3c3ccc[nH]3)cn2)CC1 (stereo not given)	78.5
c1ccc(N(CCn2cncn2)CC2CC2)cc1	11
Cc1nnc([C@H]2C[C@H]3CN(C(=O)Cc4ccc(F)cc4)CC[C@@H]3O2)o1	18.5

SMILES	inhibition [%]
CCS(=O)(=O)N1CC[C@H]2O[C@H](c3nc(C)no3)CC[C@H]21	21
N#Cc1cccc(C(=O)N2CC[C@H]3[C@H]2CCN3CC2CCOCC2)c1	9.34
Cc1nc(CN2C[C@@H]3CCCO[C@@H]3[C@H](NC(=O)CC3CC3)C2)cs1	12.6
Cc1nc([C@H]2C[C@@H]3CCN(C(=O)c4ccnnc4)C[C@H]3O2)sc1C	17
CC(C)CC(=O)N1CC[C@@H]2[C@H](CC1)N(Cc1cccnc1)CCS2(=O)=O	15.2
COCCN1CCN(Cc2ccc(F)c(C)c2)[C@H]2CS(=O)(=O)C[C@H]21	0.741
O=C1NC(c2ccccc2)=N[C@@]12CC[C@@H]1CN(S(=O)(=O)C3CC3)C[C@@H]12	6.19
CO[C@H]1CN(Cc2ccccc2F)[C@@H]2CCCO[C@H]12	10.8
CS(=O)(=O)N1C[C@@H]2COC[C@]2(C(=O)NCCc2cccs2)C1	3.36
Cc1ccc(-c2ncc(CNc3cnccc3CO)s2)cc1	1.86
O=S(=O)(NCCSc1nncn1C1CC1)c1ccccc1	3.73
c1cc2c(cc1CN1CC[C@H]3[C@H]1CCN3CC1CC1)OCO2	5
COCCNC(=O)c1ccc2ccc(N(C)CC3CC3)n2c1	22.1
CC(=O)N1[C@H](Cn2cncn2)C[C@@H]2CN(Cc3ccncc3)CC[C@@H]21	5.54
Cc1nc(CN2C[C@@H]3CN(C(=O)c4ccnnc4)C[C@@H]3C2=O)cs1	13.1
O=C(c1ccco1)N1C[C@@H]2CN(c3ccccn3)C[C@@H]2C1	6.11
COCCCN1C(=O)CC[C@H]2CN(c3cnc4ccccc4n3)CC[C@H]21	-5.03
CCc1[nH]c2c(CNc3cncc(C(=O)N(C)C)n3)cc(C)cc2c1C	32.3
CC1=N[C@@]2(CC[C@@H]3CN(Cc4ccccc4C)C[C@@H]32)C(=O)N1CC1CC1	6.09
CC1COc2ccccc2N1C(=O)CCc1cscn1 (stereo not given)	59
COCCN1C(=O)CC[C@]12CC[C@@H](NCc1nccs1)CC2	7.27
CC(C)N1[C@H](CN2CCCC2)C[C@@H]2CN(Cc3cnn(C)c3)CC[C@@H]21	12.3
Cc1cccc(C(=O)N2C[C@@H]3[C@H](CC(=O)NC(C)C)[C@@H]3C2)n1	6.67
CCn1cc(CN2C[C@H]3CC[C@@H]2CN(C(=O)C2CCC2)C3)cn1	12.2
